In PubChem BioAssay AID1578 (Sanford-Burnham Center for Chemical Genomics, 2009):
The campaign covered roughly 290,000 compounds. About 3,000 (1%) were called active. This is one part of a sample in which actives are shown more often than they occur. Unmarked numbers belong to inactive results. Rule as the data show it: active = inhibition mostly above about 36% (no sharp cut-off); inactive = mostly below about 34%.

test: inhibition of NOD1-driven NF-kB reporter – cell-based, luminescence, uHTS, primary screen (AID 1578); settings: NOD1-driven NF-kB luciferase reporter cells, at 4 µM, stronger effect = higher value;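 also: HEK-293T reporter cells stimulated with the NOD1 agonist gamma-tri-DAP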

| SMILES | inhibition |
| --- | --- |
| CCOc1ccc(/C(O)=C2/C(=O)C(=O)N(c3ncccn3)C2c2ccc(Cl)cc2)cc1 (centres undefined) | -1% |
| CC(C)C(=O)Nc1ccc(NC(=O)c2ccccc2Cl)nc1 | -13.2% |
| O=C(CSc1ncnc2c1oc1ccccc12)NCc1ccco1 | 72.8% (active) |
| CCCCN(CC)S(=O)(=O)c1ccc2c(c1)n(C)c(=O)c(=O)n2C | -6% |
| O=C(c1ccc(F)cc1)n1c(NCc2ccccc2)n[nH]c1=S | -17.3% |
| OCc1nnn(-c2ccccc2)c1CO | -4.1% |
| CCOc1ccc(N(CC(=O)O)S(=O)(=O)c2ccc(F)cc2)cc1 | 22.2% |
| COCCn1c(-c2ccc(OC)cc2)cnc1SCC(=O)Nc1cccc2ccccc12 | -37.9% |
| Cc1cc(C)c(/C=C(\C#N)C(N)=S)c(C)c1 | 106% (active) |
| COc1ccc(OC)c(/C=C/C(=O)N2C(=O)c3cccc(N)c3C2=O)c1 | 88.6% (active) |
| CC(C)(C)NC(=O)CN(Cc1ccc2c(c1)OCO2)C(=O)CNC(=O)c1cccs1 | -12.6% |
| COc1ccc([N+](=O)[O-])cc1N(CC(=O)NCC1CCCO1)S(C)(=O)=O (centres undefined) | -19.1% |
| COc1ccc(NC(=O)CN(c2ccc(OC)cc2)S(=O)(=O)c2c(C)nn(C)c2C)cc1 | -15.1% |
| O=C(CN1CCCCCCC1)N/N=C/c1ccc([N+](=O)[O-])o1 | 8.4% |
| CC(CC(=O)Nc1ncc([N+](=O)[O-])s1)c1ccccc1 (centres undefined) | -19.5% |
| CCOc1ccc(-c2nnc3n2N=C(c2ccc(OC)cc2)CS3)cc1 | 4.9% |
| COC(=O)c1cccc(NC(=O)Cc2ccc(OC)cc2)c1C | -11.4% |
| CN1C(CC(=O)Nc2ccc(Br)cc2)c2ccccc2CC1(C)C (centres undefined) | 92.6% (active) |
| Cc1ccc(NC(=O)CCOc2ccccc2)cc1 | -12.7% |
| O=[N+]([O-])c1ccc(S(=O)(=O)c2ccccc2)nc1 | 29% |
| Cc1ccc(OCC(O)CN2C(=O)NC(C)(C)C2=O)c(C)c1 (centres undefined) | -16.8% |
| O=[N+]([O-])c1ccc(NCc2ccc3c(c2)OCO3)cc1 | 88.5% (active) |
| COc1ccc(Cn2c3ccc(OC)cc3c3nc4ccccc4nc32)cc1 | -41.1% |
| CCOC(=O)[C@@H]1[C@H]2COc3cc(OC)ccc3[C@@H]2N2C(=O)N(c3ccc(Br)cc3)C(=O)[C@@]12C | -23.3% |
| COC(=O)[C@H](Cc1ccccc1)NC(=O)NCCc1ccc(OC)cc1 | -0.3% |
| Nc1[nH]nc2nc3ccccc3cc12 | -21.2% |

| SMILES | inhibition |
| --- | --- |
| CC(Cl)C(=O)Nc1ncc(C(F)(F)F)cc1Cl (centres undefined) | -12% |
| CC(=O)n1cc(N(C(=O)CCl)c2ccc(Cl)cc2)c2ccccc21 | 14.2% |
| CCOC(=O)N1CCN(S(=O)(=O)N2CCCC(C(=O)NCc3ccc(F)cc3)C2)CC1 (centres undefined) | 3.3% |
| COc1ccccc1C(=O)N1CCN(c2cccc(Cl)c2)CC1 | 33.8% |
| CCOCCOC(=O)c1[nH]c2c(c1C)C(=O)CC(c1cc(OC)c(OC)c(OC)c1)C2 (centres undefined) | 4.2% |
| CCc1ccnc(NC(=O)NS(=O)(=O)c2ccc(C)cc2)c1 | -11.9% |
| O=C(C1=NNCC1c1ccc(Cl)cc1)C1CO1 (centres undefined) | 88.4% (active) |
| CCOC(=O)C1(Nc2nccs2)Sc2ccccc2NC1=O (centres undefined) | 24.1% |
| CCN(CC)C(=O)c1oc2ccc(S(=O)(=O)N3CCCCCC3)cc2c1C | 20.9% |
| CC(NC(=O)CSc1nc2ccc(N)cc2s1)c1ccccc1 (centres undefined) | -0.6% |
| COc1cccc2c1C(=O)c1c(O)c3c(c(O)c1C2=O)C[C@@](O)(C(=O)CO)C[C@@H]3O[C@H]1C[C@H](N)[C@H](O)[C@H](C)O1 | 78.6% (active) |
| CC(=O)c1cccc(NC(=O)Nc2ccc3c(c2)OCO3)c1 | -20.8% |
| COc1ccc(C)cc1NC(=O)CSc1nnc(COc2ccc(C)cc2)n1Cc1ccco1 | 28.5% |
| Cc1c(O)c2cccnc2[nH]c1=O | -21.9% |
| c1ccc(COc2cccc(CNCc3cccnc3)c2)cc1 | -20% |
| Cn1cnc([N+](=O)[O-])c1Sc1nnc(-c2cccnc2)n1C | -5.6% |
| Oc1[nH]c2ccccc2c1C=Nc1ccc2c(c1)OCO2 | 14.2% |
| COc1ccc(-c2ccc(C(C)=O)cc2)cc1[C@H]1[C@H]2C=CC[C@@H](C)[C@@H]2C(=O)N1Cc1ccccc1 | -4.4% |
| COCCn1c(C)cc(/C=C2/NC(=O)N(Cc3ccc(C)cc3)C2=O)c1C | -2.2% |
| NNC(=O)Cn1c(-c2ccccn2)nc2ccccc21 | -10.4% |
| Cc1ccc(C(=O)NC2CCc3ccccc3C2=O)cc1 (centres undefined) | -47.4% |
| COc1cc(OC)cc(-c2nnc(SCC(=O)Nc3cccc(C(=O)O)c3)s2)c1 | -32.1% |
| Cc1ccc2nc(-c3cc(-c4ccccc4)no3)cn2c1 | -4.9% |
| COCC(C)N1CCC(n2nccc2NC(=O)CCCc2ccccc2)CC1 (centres undefined) | -1.8% |
| Cc1cc(C)cc(NC(=O)CSc2nc(CSc3ccc(Cl)cc3)cc(=O)[nH]2)c1 | 8.6% |
| COCCn1nnnc1CN(Cc1cc2cc(OC)c(OC)cc2[nH]c1=O)C1CCCC1 | -13.9% |

| SMILES | inhibition |
| --- | --- |
| CC(=O)N1c2ccccc2C2(C)C(C1(C)C)C2(Cl)Cl (centres undefined) | 60.4% (active) |
| Cc1cc(OCC(=O)NCCc2cccc(F)c2)c2c(C)cc(=O)oc2c1 | 21.7% |
| Cc1ccc[n+](CC(=O)/C=C2\N(C)c3ccccc3C2(C)C)c1 | 27.4% |
| CC1(C)CC(=O)c2sc(NC(=O)c3ccccc3)nc2C1 | -45.6% |
| COc1ccc(N(CC(=O)NCc2ccccc2)S(=O)(=O)c2c(C)nn(C)c2C)cc1 | -15.5% |
| O=C(Nc1ccccn1)c1ccc(C(=O)Nc2ccccn2)cc1 | -5.1% |
| COc1ccc(-c2nc3ccccc3c(=O)n2NC(=O)Cc2ccccc2)cc1 | -18.8% |
| O=C(OCc1ccccc1)c1cccnc1Cl | -18.1% |
| CN(C)S(=O)(=O)c1cccc(C(=O)Nc2ccccc2N2CCCCC2)c1 | -14.5% |
| CCC(=O)N1CCc2cc(S(=O)(=O)Nc3ccccc3C)ccc21 | 3.4% |
| COc1ccc(C(=O)N(Cc2ccco2)Cc2cccs2)c(O)c1 | 29.1% |
| CC(C)N1C(=O)/C(=C\c2nc3ccccc3c(=O)[nH]2)c2ccccc21 | 105% (active) |
| COC(=O)C1=C(C)Nc2c(c(=O)n(C)c(=O)n2C)C1c1cccnc1 (centres undefined) | -10.6% |
| CCCC(=O)Nc1nc2nc(C)cc(=O)n2[nH]1 | -2.3% |
| Cc1ccc(OCCCC(=O)NCc2ccco2)c(C)c1 | -28.1% |
| Cc1ccccc1NC(=O)COC(=O)C1(C)CC1(Cl)Cl (centres undefined) | -11.4% |
| Cc1ccc(NC(=O)CN(C)C(=O)/C=C/c2cccc(F)c2)cc1 | -1.6% |
| C/C(=N\NC(=O)c1cc(C)nc2ccccc12)c1ccco1 | -18.1% |
| COCCn1c(C)cc(C2=NNC(=NC3CC3)SC2)c1C | 107% (active) |
| c1ccc(-c2cccc(-c3ccccn3)n2)nc1 | 90.2% (active) |
| COc1ccc(C(O)(C(C)C)C(CN2CCOCC2)c2ccccc2)cc1 (centres undefined) | 5.4% |
| COc1ccc2[nH]cc(/C=N/NS(=O)(=O)c3ccc(C)cc3)c2c1 | 44% (active) |
| COC(=O)C1=C(C)NC(=O)NC1c1cn(-c2ccccc2)nc1-c1cccs1 (centres undefined) | -21.3% |
| CCCCCCC1CC(=O)NC(=S)N1 (centres undefined) | -3% |
| CCS(=O)(=O)c1ccc(N=Nc2ccc(O)c3ncccc23)c(OC)c1 | -30% |
| O=C(c1ccncc1)N1CCc2ccccc2C1 | -32.9% |

| SMILES | inhibition |
| --- | --- |
| O=C(Nc1ccccc1)Nc1ncc([N+](=O)[O-])s1 | -0.5% |
| Cc1nc2nc[nH]n2c(=O)c1CC(=O)O | 14.8% |
| COc1ccc(C(=O)NNC2=Nc3cccc4cccc2c34)cc1 | 11.1% |
| COc1ccc(OC)c2c1sc(=NC(=O)c1cccc(N3C(=O)CCC3=O)c1)n2C | -1.9% |
| O=C(O)c1c2c(nc3ccccc13)/C(=C/c1ccc(O)cc1)CC2 | 63.5% (active) |
| O=S(=O)(c1cccs1)N1CN(Cc2ccc(F)cc2)c2nc3ccccc3nc21 | 6.3% |
| CCOc1ccc(-c2nc(N)ncc2-c2ccccc2)c(O)c1 | 2.9% |
| O=C(NC(c1cccnc1)C(F)(F)F)c1cc(COc2ccc3c(c2)CCCC3)on1 (centres undefined) | 1.4% |
| CC(=O)N1CCc2cc(S(=O)(=O)Nc3cccc(C(F)(F)F)c3)ccc21 | 30.6% |
| O=C(COc1ccccc1)NNc1c2ccccc2nc2ccccc12 | 40.5% |
| COCCn1c(=NC(=O)/C=C/c2ccccc2Cl)sc2cc(NC(C)=O)ccc21 | 85% (active) |
| CCOC(=O)c1ccc(NC(=S)N2CCN(CCNC3=CC(=O)CC(C)(C)C3)CC2)cc1 | -30.1% |
| CCc1nnc(NC(=O)c2ccc(S(=O)(=O)N3CCc4ccccc4C3)cc2)s1 | -1.9% |
| Cc1nn(C)cc1/C=C/C(=O)c1cccs1 | 112% (active) |
| CCN1/C(=C/C=C/C=C/c2sc3ccccc3[n+]2CC)Sc2ccccc21 | 66.1% |
| O=C(NCCc1ccco1)C(=O)NCC1OCCCN1S(=O)(=O)c1ccc(F)cc1 (centres undefined) | 10.4% |
| CNC(=O)C(=O)NCC1OCCN1S(=O)(=O)c1ccc(C)cc1 (centres undefined) | -22.7% |
| COc1ccc(N2CCN(C(=O)NC(=O)c3ccc(Cl)cc3)CC2)cc1 | -13.4% |
| Cc1nnnn1/C(=C\c1ccccc1)C(=O)OCC(=O)NC(C)(C)C | 91.3% (active) |
| COc1ccc(Cl)cc1NC(=O)CN1C(=O)CSC1=O | -3.2% |
| CC(C)[C@@H](N)C(=O)N/N=C/c1ccc2ncccc2c1 | -2% |
| O=C(CCN1C(=O)[C@@H]2Cc3ccccc3CN2C1=O)NCc1ccc(Cl)cc1 | -7.8% |
| Cc1c(C(=O)N2CCN(c3ccccc3)CC2)sc2ncnc(N3CCN(c4ccccn4)CC3)c12 | 27.4% |
| C#CC(=O)N(c1cccc(OC)c1)C(C(=O)NC1CCCC1)c1cccs1 (centres undefined) | 22.1% |
| CCOc1ccc(NC(=O)c2cc(=O)[nH]c3ccccc23)cc1 | -21.6% |
| CC(CN1CCOCC1)OC(=O)c1ccc(Br)cc1 (centres undefined) | -14.8% |
